System in the first assay: not listed separately
The assay is described as follows: binders of probe aHhip on microarray, primary screen, stem cell growth factor project, biochemical, small-molecule microarray, fluorescence 635/667 (AID 1087).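 Further: score merges spot fluorescence at 667nm with spot signal to noise ratio.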 As to conditions: higher = more signal.
On to `[N-]=[N+]=Nc1ccccc1C[C@]1(C(=O)O)N=C(c2ccc(OCCCO)cc2)O[C@H]1c1ccccc1N=[N+]=[N-]`, for which the composite z-score came to 0.543. `C=C(/C(=C/C[C@@H](OC(=O)c1ccncc1)c1cccc(OCCO)c1)c1cnc2ccccc2c1)C(C)C`: the composite z-score was -0.116. On the same count and under the same terms, for `CCCNC(=O)[C@@]1(Sc2ccc(C)cc2)CC(=O)N(C(C)C)[C@@H]1c1ccc(CO)cc1I` the value was -0.0994; for `C=CCNC(=O)[C@@H]1[C@H]2C(=O)O[C@H](c3ccccc3)[C@H](c3ccccc3)N2[C@H](c2ccc(OCCO)cc2)[C@@]12C(=O)N(C(=O)OCCOC)c1ccc(C#CCCO)cc12`, -0.164; for `CCCCCCCCCCC(O)C1C=CC2C(=O)N(c3ccccc3)C(=O)C2N1Nc1ccccc1F` (stereo not drawn), -0.185.

On to `COC(=O)C1N=C(c2ccc(OCCCO)cc2)N(c2ccccc2)O1` (stereo not drawn), for which the composite z-score is -0.317. Still for that read-out and setting: for `COC(=O)[C@@]1(Cc2ccc(F)cc2)[C@H]2c3cc(C(=O)N4CCCC4)n(C)c3C[C@H]2CN1C(=O)c1ccccc1` the value was -0.0645; for `O=C1C2C=CC(C(O)C=Cc3ccc([N+](=O)[O-])cc3)N(Nc3ccccc3)C2C(=O)N1c1ccccc1` (stereo not drawn), -0.0237.

A further assay deals with PRMT1 (protein arginine N-methyltransferase 1). The assay is described as follows: small molecules binding arginine methyltransferase PRMT1 – biochemical, small-molecule microarray, 635 nm fluorescence, primary screen (AID 1088).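 Further: binding of Prmt1 protein to compounds spotted on small-molecule microarray slides.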 As to conditions: higher = more signal.
Compound `CCOC(=O)C=Cc1cc(F)ccc1O` returned a composite z-score of 0.311.

Consider `[N-]=[N+]=Nc1ccccc1[C@@H]1OC(c2ccc(OCCCO)cc2)=N[C@]1(Cc1ccccc1)C(=O)NCc1ccccc1`, for which the composite z-score is 1.47. Still for that read-out and setting: for `Cc1ccccc1C(O)C1C=CC2C(=O)NC(=O)C2N1Nc1ccc(Cl)cc1Cl` (stereo not drawn) the value was 0.528.

For the compound `COc1ccc([Si](C)(C)[C@H]2[C@H](CCO)O[C@@]3(C(=O)N(Cc4ccccc4)c4ccc(N5CCOC5=O)cc43)[C@@H]2C)cc1`, the composite z-score amounted to 1.13. On the same count and under the same terms, for `COCC1C2CC[C@H]3C(OCc4ccc(OC)cc4)OC[C@]4(C)[C@H]3C2=C(CN4C(=O)OC(C)(C)C)[C@H](C)C1COC` (stereo partly drawn) the value was 1.57; for `COCCOC(=O)N1C(=O)[C@@]2(c3cc(C#CC4(O)CCCCCC4)ccc31)[C@H](C(=O)N1CCN(c3ncccn3)CC1)[C@H]1C(=O)O[C@H](c3ccccc3)[C@H](c3ccccc3)N1[C@@H]2c1ccccc1OCCO`, 1.2; for `COc1ccc(C(=O)Nc2cccc(CN3C(=O)[C@@]4(O[C@@H](CC(=O)N(CCO)Cc5ccccc5)[C@H]([Si](C)(C)c5ccc(OC)cc5)[C@H]4C)c4ccccc43)c2)cc1`, 0.931.

`COCCOC(=O)N1C(=O)[C@@]2(c3cc(C#CCNC(N)=O)ccc31)[C@H](c1ccc(O)cc1)N1[C@H](c3ccccc3)[C@H](c3ccccc3)OC(=O)[C@H]1[C@@H]2C(N)=O` yielded a composite z-score of -1.22. Compound `O=C1C2C=CC(C(O)c3cccc(O)c3)N(Nc3ccccc3)C2C(=O)N1c1ccccc1` (stereo not drawn) displayed a composite z-score of -0.413. On the same count and under the same terms, for `COc1ccc([Si](C)(C)[C@@H]2[C@@H](CC(=O)N3Cc4ccccc4C[C@H]3CO)O[C@]3(C(=O)N(c4ccccc4)c4ccccc43)[C@H]2C)cc1` the value was 1.41. On the same count and under the same terms, for `COc1ccc(C(O)C2C=CC3C(=O)N(c4ccccc4)C(=O)C3N2Nc2ccccc2F)cc1` (stereo not drawn) the value was 1.1. The same measure, in the same setting: for `COCCOC(=O)N1C(=O)[C@@]2(c3cc(C#CCC(C(=O)OC)C(=O)OC)ccc31)[C@H](c1ccc(O)cc1)N1[C@H](c3ccccc3)[C@H](c3ccccc3)OC(=O)[C@H]1[C@@H]2C(=O)NC[C@H](O)c1ccccc1` the value was 1.38; for `COCC(=C=CC[C@H](O)c1cccc(OCCO)c1)C[C@H](O)COCc1ccccc1`, 0.949.

`C=C(C)[C@@H]1CC=C(C(O)C2C=CC3C(=O)N(c4ccccc4)C(=O)C3N2Nc2ccc(C#N)cc2)CC1` (stereo partly drawn): the composite z-score was 1.54. Same read-out and setting: for `COc1ccc(NC(=O)O[C@H]2[C@@H]3OC(=O)[C@H](Cc4cccc(Br)c4)C/C=C/C[C@@H](Cc4cccc(Br)c4)C(=O)O[C@H]3[C@@H](OC)O[C@@H]2CO)cc1` the value was 1.06; for `C=C(/C(=C/C[C@H](OC(=O)c1ccncc1)c1cccc(OCCO)c1)c1cnc2ccccc2c1)C(C)C`, 1.54. `CS(=O)(=O)CCOC(=O)C1=CC(CCCO)=CC(C2CC2)N(Cc2cccc(OC(F)(F)F)c2)C=C1C(=O)OCCS(C)(=O)=O` (stereo not drawn) showed a composite z-score of 0.757.

With `NC(=O)[C@H]1[C@@H]2C(=O)O[C@@H](c3ccccc3)[C@@H](c3ccccc3)N2[C@@H](c2ccc(O)cc2)[C@]12C(=O)Nc1ccc(C#CC3=CCCCC3)cc12`, the composite z-score stood at 1.45. In turn, `[N-]=[N+]=NCc1ccccc1[C@@H]1OC(c2ccc(OCCCO)cc2)=N[C@]1(Cc1ccccc1)C(=O)NCCN1CCOCC1` showed a composite z-score of 1.53. Still for that read-out and setting: for `COc1cc(C(O)C2C=CC3C(=O)N(Cc4ccccc4)C(=O)C3N2n2cnnc2)cc(OC)c1OC` (stereo not drawn) the value was 0.932; for `C=CCN1C(=O)[C@@]2(O[C@@H](CCO)[C@H]([Si](C)(C)c3ccc(OC)cc3)[C@H]2C)c2cc(N3CCOC3=O)ccc21`, 0.989; for `CC(C)[C@H]1NC(=O)[C@@]23C(=O)N[C@@H](Cc4ccccc4)C2[C@H](C)[C@@]2(C)O[C@H]2C3/C=C/C/C=C\CNC(=O)[C@H](Cc2ccccc2)NC1=O` (stereo partly drawn), 1.53. Still for that read-out and setting: for `O=C1C2C=CC(C(O)c3ccco3)N(Nc3ccccc3)C2C(=O)N1c1ccccc1` (stereo not drawn) the value was -0.182. Regarding `CC(C)C[C@@H]1NC(=O)[C@@]23C(=O)N[C@@H](Cc4ccccc4)C2[C@H](C)[C@@]2(C)O[C@H]2C3/C=C/C/C=C\CNC(=O)[C@@H](C)NC1=O` (stereo partly drawn), the composite z-score was determined as 0.5. Same read-out and setting: for `CCN(CC)c1ccc(N2CC=CC34O[C@@H]5/C=C\CCC(C)OC(=O)C5[C@H]3C(=O)N(C(C)CO)[C@@H]4C2=O)cc1` (stereo partly drawn) the value was 0.41. As for `CO[C@H]1O[C@H](CO)[C@@H](OC(=O)c2ccc(Br)cc2)[C@@H]2OC(=O)[C@H](Cc3ccccc3)C/C=C/C[C@@H](Cc3ccccc3)C(=O)O[C@@H]12`, the composite z-score was found to be 0.965. In the case of `CC(C)C(CO)N1C(=O)[C@@H]2[C@H]3C(=O)OCC=C[C@H]3OC23C=CCN(C(C)(C)C)C(=O)[C@@H]13` (stereo partly drawn), the composite z-score is -0.0274. Still for that read-out and setting: for `[N-]=[N+]=Nc1ccccc1C[C@]1(C(=O)O)N=C(c2ccc(OCCCO)cc2)O[C@H]1c1ccccc1N=[N+]=[N-]` the value was 1.43. Same read-out and setting: for `C=C(/C(=C/C[C@@H](OC(=O)c1ccncc1)c1cccc(OCCO)c1)c1cnc2ccccc2c1)C(C)C` the value was 1.55; for `CCCNC(=O)[C@@]1(Sc2ccc(C)cc2)CC(=O)N(C(C)C)[C@@H]1c1ccc(CO)cc1I`, 1.28; for `C=CCNC(=O)[C@@H]1[C@H]2C(=O)O[C@H](c3ccccc3)[C@H](c3ccccc3)N2[C@H](c2ccc(OCCO)cc2)[C@@]12C(=O)N(C(=O)OCCOC)c1ccc(C#CCCO)cc12`, 1.55.

`CCCCCCCCCCC(O)C1C=CC2C(=O)N(c3ccccc3)C(=O)C2N1Nc1ccccc1F` (stereo not drawn) came in with a composite z-score of 0.545. Same read-out and setting: for `COC(=O)C1N=C(c2ccc(OCCCO)cc2)N(c2ccccc2)O1` (stereo not drawn) the value was 0.433; for `COC(=O)[C@@]1(Cc2ccc(F)cc2)[C@H]2c3cc(C(=O)N4CCCC4)n(C)c3C[C@H]2CN1C(=O)c1ccccc1`, 0.579. In turn, `O=C1C2C=CC(C(O)C=Cc3ccc([N+](=O)[O-])cc3)N(Nc3ccccc3)C2C(=O)N1c1ccccc1` (stereo not drawn) gave a composite z-score of 1.33.

Source of the values: PubChem BioAssay.
